The text below walks through data of PubChem BioAssay AID1851 (National Center for Advancing Translational Sciences (NCATS), 2009).

Among all 16,000 compounds or so, about 5,100 (32%) were called active. Another 25% or so got no clear call; they are omitted. The call rests on the fitted dose curve; in most records, active means well fitted curve in the direction sought with a large enough effect; inconclusive means small, poorly fitted or top-dose-only effect, or effect the other way; inactive means no such curve, though single readings can be large or run the other way. The list shows a part of the results.
On the % scale 0 is the no-effect control and ±100 the full control effect.

The target of this experiment is Cytochrome P450 3A4 (Homo sapiens) (UniProt P08684). Kind of experiment: Cytochrome panel assay with activity outcomes. The settings on record: recombinant CYP, pro-luciferin dealkylation, luminescence, p450-cyp3a4; series mostly up to 57.1 µM.
Chain of Cytochrome P450 3A4 (Homo sapiens) (P08684 whole entry, looked up): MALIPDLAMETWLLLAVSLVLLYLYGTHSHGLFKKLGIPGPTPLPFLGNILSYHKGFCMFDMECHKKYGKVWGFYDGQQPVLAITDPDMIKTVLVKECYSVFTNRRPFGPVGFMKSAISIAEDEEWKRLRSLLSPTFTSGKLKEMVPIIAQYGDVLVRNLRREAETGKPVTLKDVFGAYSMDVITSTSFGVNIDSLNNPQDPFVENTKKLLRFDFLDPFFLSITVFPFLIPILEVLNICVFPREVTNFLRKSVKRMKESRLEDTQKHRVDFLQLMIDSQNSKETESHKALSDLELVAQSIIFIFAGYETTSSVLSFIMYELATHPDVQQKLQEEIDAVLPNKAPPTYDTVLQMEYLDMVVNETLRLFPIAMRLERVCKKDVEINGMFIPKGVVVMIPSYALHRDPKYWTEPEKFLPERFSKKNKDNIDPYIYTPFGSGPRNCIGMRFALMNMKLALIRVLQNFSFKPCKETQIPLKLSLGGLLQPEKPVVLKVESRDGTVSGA
For `C[N+]1(C)C2CC[C@H]1CC(OC(=O)[C@@H](CO)c1ccccc1)C2` (stereo partly specified), the activity, negative = inhibition was 8.45% [at 11.4 µM] (inactive).
Still for that read-out and setting: the same measure for `C[N+]1([O-])[C@@H]2CC(OC(=O)[C@@H](CO)c3ccccc3)C[C@@H]1[C@H]1O[C@H]12` (stereo partly specified): “inactive”; for `Cc1nc2sccc2c(=O)n1-c1ccccc1Cl`: 4.91% [at 2.29 µM] (inactive); for `COc1ccc2cc1Oc1ccc(cc1)C[C@H]1c3cc(c(OC)cc3CCN1C)Oc1c(OC)c(OC)cc3c1[C@@H](C2)N(C)CC3`: -2.4% [at 11.4 µM] (inactive).
Same read-out and setting: the same measure for `C=C1[C@@H]2C[C@@]3([C@H]1O)[C@H]1C[C@@H]4[C@@]5(C)CC[C@H](O)[C@]4([C@H]1N(CC)C5)[C@H]3C[C@H]2O`: -1.02% [at 25.6 µM] (inactive); for `O=S(=O)(O)/C(=C\c1ccccc1)c1ccccc1` (tested in a mixture with another compound): -11.7% [at 11.4 µM] (inactive).
On the same count and under the same terms, the same measure for `NCCc1ccc(S(=O)(=O)F)cc1`: “inactive”.
Usually AC50 stands for the concentration at which the activity in the assay is half-maximal. On to `Clc1ccccc1-c1cncnc1NCCc1cnc[nH]1`, for which the AC50 was 0.501 µM (active).
Consider `O=C(Oc1ccc(S(=O)(=O)F)cc1F)c1ccccc1Cl`, for which the activity, negative = inhibition was -5.64% [at 11.4 µM] (inactive).
Same read-out and setting: the same measure for `C[C@@H]1OC=C2[C@@H](O)[C@H]3O[C@H]3C(=O)[C@@]23[C@H]1[C@H]1C2=C([C@@H](O)[C@H]4O[C@@H]4C2=O)[C@@H]3O[C@@H]1C`: -18.6% [at 11.4 µM] (inactive).
On to `C[C@H](N)[C@H](O)c1ccc(O)c(O)c1`, for which the activity, negative = inhibition result was “inactive”.
The same measure, in the same setting: the same measure for `CC[C@]1(c2cccc(O)c2)CCCCN(C)C1`: “inactive”.
As to `O=C1c2ccccc2-c2cc([N+](=O)[O-])c([N+](=O)[O-])cc21`, the AC50 is 0.501 µM (active).
For `CC(C)[C@@]1(NC(=O)[C@@H]2C[C@H]3c4cccc5[nH]cc(c45)C[C@@H]3N(C)C2)O[C@]2(O)[C@H]3CCCN3C(=O)CN2C1=O`, the activity, negative = inhibition result was “inactive”.
The same measure, in the same setting: the same measure for `O=[As](O)(O)c1ccc(NCc2ccccc2)cc1`: -8.35% [at 11.4 µM] (inactive); for `CS(=O)(=O)N1CCCC(C(=O)N2CCC3(CC2)OCCO3)C1` (stereo unspecified): 1.72% [at 2.29 µM] (inactive).
The same measure, in the same setting: the value for `Cc1ccc2cc3cc(C(=O)N4CCC5(CC4)OCCO5)oc3nc2c1` was “inactive”; that for `CCOc1ccc(C2C(C#N)=C(N)Oc3c2c(=O)oc2ccccc32)cc1` (stereo unspecified) was -8.38% [at 2.29 µM] (inactive); that for `CN(C)C(=O)Oc1cccc([N+](C)(C)C)c1` was “inactive”.
On to `CCN1C[C@@]2(COC)CC[C@H](OC)[C@]34[C@@H]1[C@]1(OCO[C@@]15C[C@@H](OC)C1C[C@H]3[C@H]5[C@@H]1OC)[C@H](O)[C@@H]24`, for which the activity, negative = inhibition result is “inactive”.
On the same count and under the same terms, the value for `C[C@H](N)Cc1c[nH]c2ccc(O)cc12` was “inactive”; that for `C[C@@]12CC[C@H](O)C[C@@H]1CC[C@H]1[C@@H]2C[C@@H](O)[C@]2(C)[C@@H](C3=CC(=O)OC3)CC[C@]12O` was “inactive”.
Take `CCC1(C)CC(=O)NC(=O)C1`: the activity, negative = inhibition is -6.38% [at 25.6 µM] (inactive).
On the same count and under the same terms, the value for `CC(=O)O[C@H]1C[C@@H](O[C@@H]2[C@H](C)O[C@H](O[C@@H]3[C@H](C)O[C@H](O[C@@H]4CC[C@@]5(C)[C@@H](CC[C@]6(C)[C@]5(C)C[C@H](O)[C@]5(C)[C@@H](C7=CC(=O)OC7)CC[C@@]56O)C4)C[C@@H]3O)C[C@@H]2O)O[C@@H](C)[C@H]1O[C@H]1O[C@@H](CO)[C@@H](O)[C@@H](O)[C@@H]1O` was “inactive”; that for `Cn1cc(C(=O)C(=O)N[C@H]2CN3CCC2CC3)c2ccccc21` was “inactive”; that for `CCn1c(O)c(C(c2ccccn2)c2c(O)n(CC)c(=S)[nH]c2=O)c(=O)[nH]c1=S` was “inactive”.
On the same count and under the same terms, the same measure for `C=CCN1CCC2(C)c3cc(O)ccc3C[C@H]1[C@H]2C`: “inactive”.
In the case of `O[C@@H]1[C@H](O)[C@H]2[C@@H](O)CCN2C[C@@H]1O`, the activity, negative = inhibition entry was “inactive”.
In the case of `CC(=O)c1c(O)c(C)c(O)c(Cc2c(O)c3c(c(C(=O)/C=C\c4ccccc4)c2O)OC(C)(C)C=C3)c1O`, the AC50 was 12.6 µM (active).
Consider `Cc1cc[c]([Sb]2[O][C@H]([C@H](O)[C@H](O)C(=O)O)[C@@H](CO)[O]2)cc1`, for which the activity, negative = inhibition is 0.934% [at 11.4 µM] (inactive).
The same measure, in the same setting: the same measure for `O=C1C=CC(=O)c2c1ccc1c2ccc2ccccc21`: -24.8% [at 25.6 µM] (inactive); for `C[N+]1(C)[C@@H]2CC[C@H]1CC(OC(=O)[C@@H](CO)c1ccccc1)C2` (stereo partly specified): “inactive”.
Turning to `N#Cc1ccc(CN2CC[C@@]3(CCCN(C(=O)Oc4ccccc4)C3)C2)cc1`, the AC50 is 7.94 µM (active).
Regarding `NC(N)=NS(=O)(=O)c1ccc(N)cc1`, the activity, negative = inhibition was -31.3% [at 25.6 µM] (inactive).
On the same count and under the same terms, the value for `O=C(O)c1ccccc1-c1c2cc(Br)c(=O)cc-2oc2[c]([Hg])c(O)c(Br)cc12` was “inactive”; that for `NC[C@H](O)c1ccc(O)cc1` was “inactive”.
Turning to `CC(C)Oc1cc(-n2c(=S)[nH]c3ccccc3c2=O)c(Cl)cc1Cl`, the AC50 is 3.16 µM (active).
As for `CNC(=O)Oc1ccc2c(c1)[C@@]1(C)CCN(C)[C@@H]1N2C`, the activity, negative = inhibition result is “inactive”.
Take `CC(C)[C@H](CO)Nc1nc(Nc2cccc(Cl)c2)c2ncn(C(C)C)c2n1`: the AC50 was 12.6 µM (active).
For `COc1ccc(C(=O)NC2CC3CCCC(C2)N3CC(C)C)cc1OC` (stereo unspecified), the activity, negative = inhibition result was “inactive”.
`CN1CC[C@]2(C)c3cc(O)ccc3N(C)[C@@H]12`: the activity, negative = inhibition entry was “inactive”.
Still for that read-out and setting: the same measure for `O=C1C2CCN(CC2)C1(CO)CO`: “inactive”.
`COc1ccc(OC)c([C@H](O)[C@H](C)N)c1`: the activity, negative = inhibition entry is “inactive”.
The same measure, in the same setting: the same measure for `CCCN(CCC)[C@H]1CCc2c(F)ccc(O)c2C1`: “inactive”; for `CN1CCc2nc3ccc(F)cc3c(C(N)=O)c2C1`: “inactive”; for `CC[C@H](C)C(=O)O[C@@H]1[C@H](O)[C@@H]2[C@H](CN3C[C@@H](C)CC[C@@H]3[C@@]2(C)O)[C@@H]2C[C@@]34O[C@@]5(O)[C@@H](OC(=O)[C@](C)(O)CC)CC[C@@]3(C)[C@H]5[C@H](OC(C)=O)[C@@H](OC(C)=O)[C@H]4[C@]12O`: “inactive”.
Same read-out and setting: the same measure for `CC(C)[C@@H]1CN[C@H](C(=O)O)[C@@H]1CC(=O)O`: “inactive”.
For `CN1CCc2cc3c(cc2[C@@H]1[C@@H]1OC(=O)c2c1ccc1c2OCO1)OCO3`, the AC50 was 0.794 µM (active).
Regarding `CC1=CC(=O)C2=C(C)C[C@@H](O)[C@@H]3[C@@H](OC(=O)[C@H]3C)[C@H]12`, the activity, negative = inhibition entry was “inactive”.
In the case of `CC(C)(C)NC[C@@H](O)COc1cccc2[nH]c(C#N)cc12`, the AC50 was 25.1 µM (active).
For `C[C@@H]1O[C@@H](O[C@H]2C[C@@H](O)[C@]3(CO)[C@@H]4[C@@H](O)C[C@]5(C)[C@H](C6=CC(=O)OC6)CC[C@@]5(O)[C@H]4CC[C@@]3(O)C2)[C@H](O)[C@H](O)[C@@H]1O`, the activity, negative = inhibition result was “inactive”.
On the same count and under the same terms, the same measure for `CCCCCCC[n+]1ccc(-c2cc[n+](CCCCCCC)cc2)cc1`: “inactive”; for `CC[C@H](CO)NC(=O)[C@@H]1C=C2c3cccc4c3c(cn4C)C[C@@H]2N(C)C1`: “inactive”.
On the same count and under the same terms, the same measure for `COC1=C[C@H]2C3=C([C@H]2C1=O)[C@H](NC(C)=O)CCc1cc(OC)c(OC)c(OC)c13`: “inactive”; for `O=c1cc(-c2ccc(O)cc2)oc2c([C@H]3O[C@@H](CO)[C@@H](O)[C@@H](O)[C@@H]3O)c(O)cc(O)c12`: -6.72% [at 25.6 µM] (inactive).
Turning to `Oc1cccc2cccnc12`, the activity, negative = inhibition was -3.42% [at 11.4 µM] (inactive).
As for `NC(=O)c1ccc(C(=O)Nc2ccc([As](=O)(O)O)cc2)cc1`, the activity, negative = inhibition was 8.53% [at 11.4 µM] (inactive).
Turning to `C[C@]12CC[C@H](O)C[C@@H]1CC[C@H]1[C@H]2CC[C@]2(C)C(=O)CC[C@@H]12`, the activity, negative = inhibition result is “inactive”.
On the same count and under the same terms, the same measure for `O=c1[nH]cnc2[nH]cc(CN3CCCCC3)c12`: -10.7% [at 11.4 µM] (inactive).
`CC(C)C12CN3CC(C(C)C)(CN(C1)C3c1cccnc1)C2=O` (stereo unspecified): the AC50 is 2.24 µM (active).
In the case of `CN1C(=O)CCS(=O)(=O)[C@@H]1c1ccc(Cl)cc1`, the activity, negative = inhibition is -19.6% [at 25.6 µM] (inactive).
Same read-out and setting: the value for `C[C@H]1CN(C2CCC(C#N)(c3ccc(F)cc3)CC2)CC[C@@]1(C(=O)O)c1ccccc1` (stereo partly specified) was 0.78% [at 25.6 µM] (inactive); that for `C=C1[C@@H]2CC[C@H]3[C@@]4(C)C[C@@H](O[C@@H]5O[C@H](CO)[C@H](OS(=O)(=O)O)[C@@H](OS(=O)(=O)O)[C@@H]5OC(=O)CC(C)C)C[C@@H](C(=O)O)[C@H]4CC[C@@]3(C2)[C@H]1O` was “inactive”.
Same read-out and setting: the same measure for `CC1=NN(c2ccc(S(=O)(=O)O)cc2C)C(=[OH+])[C@H]1N=Nc1cc(S(=O)(=O)O)ccc1C(=O)O.O.[Cr]`: 12.6% [at 11.4 µM] (inactive).
The same measure, in the same setting: the value for `CC(C)c1ccc(C(c2c(O)c3ccccc3oc2=O)c2c(O)c3ccccc3oc2=O)cc1` was -28.5% [at 11.4 µM] (inactive); that for `CN(C)CCCNc1c2c(nc3ccc(Cl)cc13)CCCC2` was 0.971% [at 11.4 µM] (inactive); that for `CC[N+](C)(C)c1cccc(O)c1` was 1.24% [at 25.6 µM] (inactive).
Take `c1cc(CN2CCCC3(CCNCC3)C2)ccn1`: the AC50 is 15.8 µM (active).
For the molecule `Cc1o[nH]c(=O)c1C[C@H](N)C(=O)O`, the activity, negative = inhibition result was “inactive”.
Same read-out and setting: the same measure for `O=[N+]([O-])c1cc([As](=O)(O)O)ccc1O`: “inactive”; for `O=c1[nH]oc2c1CCNC2`: “inactive”.
Same read-out and setting: the value for `N=C1c2ccccc2CN1NC(=O)c1ccc(F)cc1` was “inactive”; that for `C[N+](C)(C)CC#CCN1CCCC1=O` was “inactive”; that for `CCOCCN1CCC(OC(C)=O)C(C)C1` (stereo unspecified) was “inactive”.
With `C[C@@]12CC[C@H](O)C[C@@H]1CC[C@H]1[C@H]2CC[C@@]2(C)[C@@H](C3=CC(=O)OC3)CC[C@]12O`, the AC50 was 3.16 µM (active).
`CN1C(=O)C(=Cc2ccc(N3CCCCCC3)o2)C(=O)N(C)C1=S`: the AC50 was 3.98 µM (active).
